The supplement of paper PMC9177965
“And” between values parts separate entries of the source, which are not always exact repeats. Identical values can stand only once.

System: HT29 sg-Ctrl (RNF43 wildtype)
Assay: cell viability activity relative to DMSO (negative = inhibition); higher = more viable cells (less growth inhibition)
Conditions: 5 µM; 96 h
Method: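 Broad Repurposing Library primary screen at a single dose of 5 uM. HT29 sg-Ctrl and HT29 RNF43 G659fs CRISPR-edited isogenic cells were seeded at 2500 cells/well in 384-well plates in duplicate and treated for 96 h. Viability was read by CellTiter-Glo and reported as % activity relative to DMSO, with MG132 as the positive control (negative = growth inhibition).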

SMILES	cell viability activity
COc1ccc(N(C)c2nc(C)nc3ccccc23)cc1	-68%
CC(=O)O[C@@]12CO[C@@H]1C[C@H](O)[C@@]1(C)C(=O)[C@H](O)C3=C(C)[C@@H](OC(=O)[C@H](O)[C@@H](NC(=O)OC(C)(C)C)c4ccccc4)C[C@@](O)([C@@H](OC(=O)c4ccccc4)[C@H]21)C3(C)C	-58.6%
O=C1NC(=O)[C@@H](c2cn3c4c(cccc24)CCC3)[C@@H]1c1c[nH]c2ccccc12	-61.7%
Cc1nc(N)sc1-c1ccnc(Nc2ccc(N3CCOCC3)cc2)n1	-59.8%
O=C(NOCCO)c1cc(CN2OCCCC2=O)c(F)c(F)c1Nc1ccc(I)cc1F	-75%
CC[C@@H](C(=O)[C@@H](C)[C@@H](O)[C@H](C)CCc1ccc(C)c(O)c1C(=O)O)[C@H]1O[C@](CC)([C@H]2CC[C@](O)(CC)[C@H](C)O2)C[C@@H]1C	-42.9%
Cn1cc(C2=C(c3cn(CCCSC(=N)N)c4ccccc34)C(=O)NC2=O)c2ccccc21	-73.6%
CN1CCc2c(c3ccccc3n2Cc2ccccc2)C1	-56.9%
NS(=O)(=O)OC[C@@H]1C[C@@H](n2ccc3c(N[C@H]4CCc5ccccc54)ncnc32)C[C@@H]1O	-63.2%
CNC(=O)c1ccccc1Nc1cc(Nc2ccc(N3CCOCC3)cc2OC)ncc1C(F)(F)F	-60%
CC[C@H](C)[C@@H]([C@@H](CC(=O)N1CCC[C@H]1[C@H](OC)[C@@H](C)C(=O)N[C@@H](Cc1ccccc1)c1nccs1)OC)N(C)C(=O)[C@@H](NC(=O)[C@H](C(C)C)N(C)C)C(C)C	-43%
O=C(/C=C/c1ccc(CN(CCO)CCc2c[nH]c3ccccc23)cc1)NO	-92.2%
CCN(CC)c1ccc(C(=C2C=CC(=[N+](CC)CC)C=C2)c2ccccc2)cc1	-97.2%
c1cc(-c2cnn3cc(-c4ccc(N5CCNCC5)cc4)cnc23)c2cccnc2c1	-96.2%
CN(C)c1ccc(C(=O)NCCCCCCC(=O)NO)cc1	-82%
Cn1c(=O)c(F)c(Nc2ccc(I)cc2F)c2c(=O)n(C[C@@H](O)CO)cnc21	-90.5%
Cc1cc(Nc2cc(N3CCN(C)CC3)nc(Sc3ccc(NC(=O)C4CC4)cc3)n2)n[nH]1	-38.2%
COC(=O)Nc1ccc(-c2nc(N3CCOCC3)c3cnn(C4CCN(C(=O)OC)CC4)c3n2)cc1	-38%
COc1cc(Nc2c(C#N)cnc3cc(OCCCN4CCN(C)CC4)c(OC)cc23)c(Cl)cc1Cl	-97.9%

SMILES	cell viability activity
Cn1nccc1Nc1nccc(-c2ccn([C@H](CO)c3ccc(Cl)c(F)c3)c(=O)c2)n1	-52.1%
O=C(NC[C@H](O)CO)c1ccncc1Nc1ccc(I)cc1F	-91.2%
CCc1c2c(nc3ccc(O)cc13)-c1cc3c(c(=O)n1C2)COC(=O)[C@]3(O)CC	-63.3%
O=C(/C=C/c1ccc2ccccc2n1)c1ccncc1	-54%
CN(C)C/C=C/C(=O)Nc1cccc(C(=O)Nc2cccc(Nc3ncc(Cl)c(-c4c[nH]c5ccccc45)n3)c2)c1	-94.7%
CCCC[C@H](NC(C)=O)C(=O)N[C@H]1CC(=O)NCCCC[C@@H](C(=O)O)NC(=O)[C@H](Cc2c[nH]c3ccccc23)NC(=O)[C@H](CCCNC(=N)N)NC(=O)[C@@H](Cc2ccccc2)NC(=O)[C@H](Cc2c[nH]cn2)NC1=O	-7.64%
Cc1cc(NC(=O)NCCN2CCC(O)(Cc3ccccc3)CC2)c2ccccc2n1	-24.3%
CC(=O)O[C@H]1C(=O)[C@@]2(C)[C@H]([C@H](OC(=O)c3ccccc3)[C@]3(O)C[C@H](OC(=O)[C@H](O)[C@@H](NC(=O)c4ccccc4)c4ccccc4)C(C)=C1C3(C)C)[C@]1(OC(C)=O)CO[C@@H]1C[C@@H]2O	-54.2% and -52.9%
COC(=O)Nc1nc2ccc(SC(C)C)cc2[nH]1	-5.83%
CC(C)(N)c1cc(C(=O)N[C@@H]2CCc3ccc(Oc4ccnc5c4CCC(=O)N5)cc3C2)cc(C(F)(F)F)c1	-59.3%
Cc1ccc(C(=O)Nc2ccc(CN3CCN(C)CC3)c(C(F)(F)F)c2)cc1C#Cc1cnc2[nH]ncc2c1	-94%
CC[C@H](CC#N)OC(=O)N[C@@H](C)c1cccc(NC(=O)Nc2ccc(-c3cnco3)c(OC)c2)c1	-55.9%
NCCCCNCCCN	-2.46%
CC(C)C[C@@H](C=O)NC(=O)[C@H](CC(C)C)NC(=O)[C@H](CC(C)C)NC(=O)OCc1ccccc1	-96.2%
O=C(NOC[C@H](O)CO)c1ccc(F)c(F)c1Nc1ccc(I)cc1F	-85%
Cc1cc(O)c(-c2ccc([C@@H](C)CN)cc2)c2c1[nH]c(=O)c1sccc12	-92.7%
CO[C@@H](C)Cn1c(=O)n(C)c2cnc3ccc(-c4cncc(C(C)(C)O)c4)cc3c21	-78.6%
CC(=O)OC1CC2CCC1(C)C2(C)C (configuration not stated)	-26.5%
